Measured values as given in PubChem BioAssay (NCATS).
Results filed as inconclusive are left out. Activity calls are given as the source filed them. The call rests on the fitted dose curve; in most records, active means well fitted curve in the direction sought with a large enough effect; inconclusive means small, poorly fitted or top-dose-only effect, or another doubt; inactive means no such curve, though single readings can be large; an effect the other way counts as inactive or inconclusive. Positions of bridges follow the written chain, without caps; N, C: chain ends. Non-standard residues stand in square brackets, D forms with d. Residues, ends and D or L forms follow the SMILES beside them. ξ: configuration not given here. *: point of attachment. Octanoyl(6-Me) = CCC(C)CCCCC(=O)*; ξThr(3R) = C[C@@H](O)C(N)C(=O)O; dDab = NCC[C@@H](N)C(=O)O; Dab = NCC[C@H](N)C(=O)O

Tests used:
[1] = qHTS of pediatric cancer cell lines to identify multiple opportunities for drug repurposing: Primary screen for NB-EBc1 cells (AID 1347095)
In short: (§1)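 ATP-based luminescence (CellTiter-Glo) quantifies viability after a 48-hour exposure. Compounds are dosed across 8 or 11 final concentrations; DMSO and 2.3 µM bortezomib serve as controls.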

[2] = qHTS of pediatric cancer cell lines to identify multiple opportunities for drug repurposing: Primary screen for SK-N-SH cells (AID 1347098); further: nearly all actives have a fitted effect of over 65% in size
In short: (§2)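 Cells (500-1,000/well) rested 5 h, then received compounds for 48 h; metabolically active cells were measured by CellTiter-Glo luminescence. Final concentrations spanned up to 46 µM (MIPE, 11-point) or 0.59 nM-46 µM (NPC, 8-point) in primary screens, 11-point in follow-ups.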

[3] = qHTS of pediatric cancer cell lines to identify multiple opportunities for drug repurposing: Primary screen for NB1643 cells (AID 1347099); further: nearly all actives have a fitted effect of over 50% in size
In short: as §1

[4] = qHTS of pediatric cancer cell lines to identify multiple opportunities for drug repurposing: Primary screen for LAN-5 cells (AID 1347100)
In short: as §2

[5] = qHTS of pediatric cancer cell lines to identify multiple opportunities for drug repurposing: Primary screen for OHS-50 cells (AID 1347103); further: nearly all actives have a fitted effect of over 40% in size
In short: as §2

[6] = qHTS of pediatric cancer cell lines to identify multiple opportunities for drug repurposing: Primary screen for U-2 OS cells (AID 1347096); further: nearly all actives have a fitted effect of over 50% in size
In short: as §2

[7] = qHTS of pediatric cancer cell lines to identify multiple opportunities for drug repurposing: Primary screen for Saos-2 cells (AID 1347097); further: nearly all actives have a fitted effect of over 40% in size
In short: as §1

[8] = qHTS of pediatric cancer cell lines to identify multiple opportunities for drug repurposing: Primary screen for BT-12 cells (AID 1347101); further: nearly all actives have a fitted effect of over 25% in size
In short: as §2

[9] = qHTS of pediatric cancer cell lines to identify multiple opportunities for drug repurposing: Primary screen for RD cells (AID 1347104); further: nearly all actives have a fitted effect of over 55% in size
In short: as §1

[10] = qHTS of pediatric cancer cell lines to identify multiple opportunities for drug repurposing: Primary screen for Rh18 cells (AID 1347102); further: nearly all actives have a fitted effect of over 65% in size
In short: as §2

Measured: Potency
Potency means the concentration at half of the fitted maximal effect.

O=C(Nc1nnc(-c2ccco2)o1)c1cc(-c2ccccc2)nc2ccccc12
active: [1] 8.33 µM | [2] 30.4 µM | [3] 10.5 µM | [4] 20.9 µM | [5] 30.6 µM

Nc1nc(N)c2nc(-c3cccc(O)c3)c(-c3cccc(O)c3)nc2n1
active: [6] 23.5 µM | [7] 18.7 µM | [2] 19.2 µM | [3] 5.9 µM | [4] 11.8 µM | [8] 21.7 µM | [5] 19.3 µM | [9] 11.8 µM

O=C1NCCc2[nH]c(-c3ccncc3)cc21
active: [1] 2.09 µM | [7] 4.18 µM | [8] 2.43 µM | [5] 2.43 µM | [9] 6.62 µM

Cc1ncc(-c2ccnc(Nc3ccc(S(C)(=O)=O)cc3)n2)n1C(C)C
active: [1] 2.35 µM | [7] 3.72 µM | [3] 2.35 µM | [8] 3.85 µM | [5] 3.85 µM | [9] 6.62 µM

CCOC(=O)N1CCN([N+]([O-])=NOc2ccc([N+](=O)[O-])cc2C#N)CC1
inactive: [2]
active: [1] 5.26 µM | [3] 3.72 µM | [4] 4.18 µM | [8] 3.06 µM | [5] 3.43 µM | [9] 4.69 µM

COc1cc([C@@H]2c3cc4c(cc3[C@H](O)[C@H]3COC(=O)[C@@H]23)OCO4)cc(OC)c1OC
active: [1] 0.0209 µM | [7] 0.118 µM | [4] 0.0833 µM | [8] 0.273 µM | [5] 0.172 µM
inactive: [10]

CCC(C)CCCCC(=O)N[C@@H](CCN)C(=O)NC(C(=O)N[C@H](CCN)C(=O)N[C@@H]1CCNC(=O)C([C@@H](C)O)NC(=O)[C@@H](CCN)NC(=O)[C@@H](CCN)NC(=O)[C@@H](CC(C)C)NC(=O)[C@H](Cc2ccccc2)NC(=O)[C@H](CCN)NC1=O)[C@@H](C)O (stereo partly drawn) ({Octanoyl(6-Me)}-[Dab][ξThr(3R)][dDab][dDab][Dab]F[dL][dDab][dDab][ξThr(3R)]; lactam 4-C)
not listed: [1]
inactive: all other assays above

CCCNC(=O)[C@H]1O[C@H]1C(=O)N[C@H](C(=O)N1CCC[C@@H]1C(=O)OC)C(C)CC (stereo partly specified)
active: [1] 16.6 µM | [7] 2.96 µM | [3] 9.35 µM | [4] 10.5 µM | [10] 14.8 µM | [5] 17.2 µM | [9] 10.5 µM

C[C@H](NC(=O)C(C#N)=Cc1cccc(Br)n1)c1ccccc1
active: [1] 7.43 µM | [3] 16.6 µM | [4] 16.6 µM | [5] 19.3 µM | [9] 33.2 µM

NS(=O)(=O)OC[C@@H]1C[C@@H](n2ccc3c(N[C@H]4CCc5ccccc54)ncnc32)C[C@H]1O
inactive: [2] | [5]
active: [1] 0.132 µM | [3] 6.62 µM | [4] 0.833 µM | [9] 0.833 µM

C[C@]12CC[C@@H]3c4ccc(O)cc4CC[C@H]3[C@H]1CC[C@H]2O
active: [1] 9.35 µM | [7] 16.6 µM | [3] 4.18 µM | [4] 9.35 µM | [5] 24.3 µM | [9] 10.5 µM

Cc1ccc(-n2[nH]c(C)c(N=Nc3cccc(-c4cccc(C(=O)O)c4)c3O)c2=O)cc1C
active: [1] 6.62 µM | [7] 13.3 µM | [5] 17.4 µM

COC(=O)[C@H](CCCN=C(N)N)NS(=O)(=O)c1ccc(C)cc1
not listed: [2] | [6] | [7]
inactive: all other assays above

NC(=O)N1CCC(CC(=O)N2CCC([C@H]3c4ncc(Br)cc4CCc4cc(Cl)cc(Br)c43)CC2)CC1
active: [1] 13.2 µM | [7] 18.7 µM | [4] 7.43 µM | [8] 21.7 µM | [5] 8.63 µM | [9] 20.9 µM

CCc1nc(-c2cccc(C)c2)c(-c2ccnc(NC(=O)c3ccccc3)c2)s1
active: [1] 20.9 µM | [7] 16.6 µM | [3] 18.7 µM
inactive: [10]

C=CCNc1c(O)cc2c(O)c1C[C@@H](C)C[C@H](OC)[C@@H](O)[C@@H](C)C=C(C)[C@H](OC(N)=O)[C@@H](OC)C=CC=C(C)C(=O)N2
active: [1] 1.32 µM | [2] 3.04 µM | [4] 1.87 µM | [10] 0.935 µM | [9] 0.264 µM

CNC(=O)c1cccc(-c2ccc3c(N4CCOC[C@H]4C)nc(N4CCOC[C@H]4C)nc3n2)c1
active: [1] 0.132 µM | [7] 0.833 µM | [4] 4.18 µM | [10] 0.332 µM | [5] 0.0685 µM | [9] 0.148 µM

Oc1cc2c(cc1O)C1c3ccc(O)c(O)c3OCC1(O)C2 (stereo unspecified)
not listed: [1]
inactive: all other assays above

NC1=N[C@H]2[C@H](CS[C@H]2CCCCC(=O)O)N1
not listed: [1]
inactive: all other assays above

CNC(=O)Nc1ccc(-c2nc(N3CC4CCC(C3)O4)c3cnn(C4CCC5(CC4)OCCO5)c3n2)cc1
active: [1] 0.132 µM | [7] 0.209 µM | [4] 6.62 µM | [10] 0.0935 µM | [5] 0.0217 µM | [9] 0.0526 µM
inactive: [3]

N#CNC(=NCCCCCCOc1ccc(Cl)cc1)Nc1ccncc1
active: [1] 0.001 µM | [2] 0.0607 µM | [3] 0.0074 µM | [4] 0.001 µM | [8] 0.544 µM | [10] 0.0187 µM | [5] 21.7 µM | [9] 0.0059 µM

Oc1ccc(-c2ccc(-c3cc(Nc4cccc(CNC5CC5)c4)n[nH]3)cc2)c(O)c1
inactive: [3]
active: [1] 2.96 µM | [7] 5.9 µM | [8] 7.69 µM | [5] 1.09 µM | [9] 10.5 µM

CCOC(=O)C1=C(C)NC(=S)NC1c1cccc(O)c1 (stereo unspecified)
inactive: [3] | [10]
active: [1] 0.264 µM | [4] 0.187 µM | [8] 0.137 µM | [5] 0.0968 µM

CC(=O)[C@]1(O)Cc2c(O)c3c(c(O)c2[C@@H](O[C@H]2C[C@H](N)[C@@H](O)[C@H](C)O2)C1)C(=O)c1ccccc1C3=O
active: [1] 0.0372 µM | [3] 0.743 µM | [4] 0.0935 µM | [8] 0.685 µM | [10] 4.69 µM | [5] 0.485 µM | [9] 1.05 µM

CC(N[C@H]1CCCC[C@H]1NC(=O)c1ccc(Cl)cc1)c1cccc2ccccc12 (stereo partly specified)
active: [7] 0.0662 µM | [2] 4.82 µM | [3] 0.418 µM | [4] 2.96 µM | [8] 1.37 µM | [5] 6.11 µM | [9] 2.64 µM
inactive: [6]

C[C@@H]1C(=O)O[C@H]2CC34[C@H]5C[C@@H](C(C)(C)C)C36[C@H](OC(=O)[C@@H]6O)O[C@@]4(C(=O)O5)[C@]21O (stereo partly specified)
inactive: [1] | [10] | [5] | [9]
active: [4] 13.2 µM

FC(F)c1nc2ccccc2n1-c1nc(N2CCOCC2)nc(N2CCOCC2)n1
active: [1] 0.662 µM | [7] 0.526 µM | [4] 1.18 µM | [8] 1.22 µM | [10] 0.935 µM | [5] 0.0769 µM | [9] 0.418 µM

CN(C)CCN1C(=O)c2cccc3cc(N)cc(c23)C1=O
active: [1] 1.87 µM | [2] 21.5 µM | [3] 18.7 µM | [4] 2.96 µM | [8] 21.7 µM | [5] 24.3 µM | [9] 18.7 µM

COc1ccc2c(c1OC)C(=O)OC2[C@H]1c2c(cc3c(c2OC)OCO3)CCN1C (stereo partly specified)
active: [1] 0.372 µM | [7] 0.235 µM | [3] 1.18 µM | [8] 1.09 µM | [5] 0.137 µM | [9] 0.372 µM
inactive: [10]

CC(C)c1cnn2c(NCc3ccccc3)cc(NCCCCCCN)nc12
active: [1] 20.9 µM | [7] 23.5 µM | [3] 18.7 µM | [4] 18.7 µM | [8] 27.3 µM | [5] 21.7 µM | [9] 18.7 µM

Cc1cnc(NC(=O)Nc2cc(Br)c(C)cc2OC[C@@H]2CNCCO2)cn1
active: [1] 1.05 µM | [4] 1.87 µM | [5] 1.37 µM
inactive: [2] | [8] | [10] | [9]

CS(=O)(=O)N1CCc2c(-c3cnc(N)nc3)nc(N3CCOCC3)nc21
active: [1] 0.235 µM | [7] 0.935 µM | [3] 0.469 µM | [4] 0.332 µM | [10] 0.372 µM | [5] 0.0544 µM | [9] 0.418 µM

COc1cc2c(cc1O)CCC1C2CC[C@@]2(C)C1CC[C@@H]2O (stereo partly specified)
active: [1] 0.526 µM | [7] 1.05 µM | [5] 7.69 µM
inactive: [4]

Cn1cnc2c(F)c(Nc3ccc(Br)cc3F)c(C(=O)NOCCO)cc21
inactive: [7] | [3] | [10] | [5]
